Assay outcomes as filed in PubChem.
CYP2C9 act: CYP2C9 (human) activation; recombinant CYP2C9, luciferin-H conversion, luminescence; stronger effect = higher value; factor 1 = untreated enzyme, 0 = blocked; P11712; AID 1024; 96,000 tested, 1.4% active; activation factor at 5 µM;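 active = activation factor of 2 or more for CYP2C9 at a 5 µM dose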;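 also: 0 = sulfaphenazole-blocked wells and 1 = vehicle-only wells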
PostGolgi yeast: growth inhibition of a yeast mutant, post-Golgi transport screen; 98,000 tested, 0.9% active; post-Golgi transport phenotypic cell assay; inhibition, % at 10 µM;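 also: yeast cells grown in 1536-well plates; yeast grown about 18 h at 30C before absorbance read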
PostGolgi ctrl: yeast control strain growth, post-Golgi counter-screen | 98,000 tested, 5% active | efflux-deficient yeast background strain, growth absorbance A615, 16 h | inhibition, % at 10 µM
CYP2C19 inh: blocks human cytochrome P450 2C19 | AID 778 | inhibition, % at 5 µM | CYP2C19 Supersomes, luciferin-H EGE luminescence, 30 min | 96,000 tested, 21% active | P33261;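 active = CYP2C19 inhibition above a set limit at 5 µM in the primary screen, cut at about 50% in these data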;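 also: plate controls were negative control wells for no effect and 2.5 mM tranylcypromine positive control for full effect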
Target sequence (P33261 whole entry, looked up): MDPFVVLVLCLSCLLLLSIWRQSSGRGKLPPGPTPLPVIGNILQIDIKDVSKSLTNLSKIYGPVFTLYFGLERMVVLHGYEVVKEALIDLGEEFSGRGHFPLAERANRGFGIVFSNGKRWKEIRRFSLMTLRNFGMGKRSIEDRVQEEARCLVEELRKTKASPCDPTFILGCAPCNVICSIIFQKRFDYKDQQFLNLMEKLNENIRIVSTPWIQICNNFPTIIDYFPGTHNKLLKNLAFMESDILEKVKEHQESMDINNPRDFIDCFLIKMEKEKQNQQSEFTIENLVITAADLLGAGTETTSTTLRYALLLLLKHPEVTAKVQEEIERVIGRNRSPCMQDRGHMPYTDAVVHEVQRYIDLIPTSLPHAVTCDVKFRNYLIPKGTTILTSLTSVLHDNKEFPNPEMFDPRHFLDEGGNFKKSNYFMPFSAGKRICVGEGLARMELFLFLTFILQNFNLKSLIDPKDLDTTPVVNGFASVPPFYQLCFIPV
CYP2C9 inhib: inhibitors of human CYP2C9. P11712. 96,000 tested, 20% active. CYP2C9 Supersomes, luciferin-H conversion, luminescence. inhibition, % at 5 µM;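 active = blocking of liver enzyme CYP2C9 beyond about 50% at 5 µM, limit read from the data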
CYP2C19 activ: activators of human cytochrome P450 2C19; P33261; recombinant CYP2C19, luciferin-H EGE luminescence; stronger effect = higher value; 0 = fully inhibited enzyme, 1 = untreated enzyme; activation factor at 5 µM; 96,000 tested, under 10 active;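 active = activation factor of at least 2 at 5 µM in the primary screen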;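 also: 0 = wells with 2.5 mM tranylcypromine and 1 = vehicle-only wells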
* = called active by the depositor; . = no result shown. Most compounds without a hit are left out; they make up all but 32% or so of the library. Rule as the data show it, unless noted: active = inhibition above about 30%; inactive = the rest.

SMILES	CYP2C9 act	PostGolgi yeast	PostGolgi ctrl	CYP2C19 inh	CYP2C9 inhib	CYP2C19 activ
O=C1CC(=C(c2ccccc2)c2ccccc2)C(=O)N1CCCCN1CCN(c2ccccc2)CC1	0.3	5	3	44	73*	0.6
CCOC(=O)c1c(NC(=O)OC)sc(C(=O)N(CC)CC)c1C	0.3	-1	12	56*	67*	0.4
COc1ccc(CCNC(=O)CSc2nnc(CNC(=O)c3ccco3)o2)cc1OC	0.8	14	6	-7	17	1.1
O=C(Nc1nc2ccccc2s1)C1CCCO1 (centres undefined)	0.8	-17	-5	40	18	0.6
O=C(c1ccccc1)[C@H]1[C@H](c2ccccc2)[C@@]2(N=C(c3ccccc3)OC2=O)C2c3ccccc3C=NN21 (some centres undefined)	0.9	-8	4	22	14	0.8
CC(=O)OC1COC(n2ccc3ccccc32)C(OC(C)=O)C1OC(C)=O (centres undefined)	0.7	5	-11	67*	27	0.3
Cc1ccc(Nc2ccc(C(=O)N3CCCC3)cn2)c(C)c1	1.3	-11	15	45	-32	0.6
Cc1ccc(S(=O)(=O)N2CCCC2C(=O)Nc2ccc(O)cc2)cc1 (centres undefined)	1.5	2	5	9	-45	0.9
CCCCOc1ccc(/C(O)=C2/C(=O)C(=O)N(CCCOC)C2c2ccncc2)cc1C (centres undefined)	0.9	0	2	-1	14	1
CC1=C(C(=O)N2CCOCC2)C(c2ccsc2)C2=C(CCCC2=O)N1 (centres undefined)	1.2	3	5	-4	-20	1
Cc1ccc(C2=NN(S(C)(=O)=O)C(c3cccs3)C2)cc1 (centres undefined)	0.6	2	-6	99*	44	0
CCOC(=O)c1c(-c2ccc(C)c(C)c2)csc1NC(=O)C1CC=CCC1C(=O)O (centres undefined)	0.2	-2	33*	10	76*	0.9
CC(C)(C)c1ccc(S(=O)(=O)Nc2cccnc2)cc1	0.9	-3	30*	62*	14	0.4
COCCn1c(C)cc(C(=O)CSc2nnc3ccccn23)c1C	1	-8	6	71*	3	0.3
CC(OC(=O)c1cc2sccc2n1C)C(=O)NCc1ccco1 (centres undefined)	0.2	12	11	90*	79*	0.1
Cn1c(O)c(C=NC(CC(N)=O)C(=O)O)c(=O)n(C)c1=O (centres undefined)	1.1	17	4	2	-13	1
CC(C)(O)C#CC#CCN1CCOCC1	0.9	-6	-3	-6	10	1.1
O=C(NCc1ccncc1)C1COc2ccccc2O1 (centres undefined)	0.6	-6	6	51*	37	0.5
COc1ccc(NC(=O)CSc2nc3ccccc3c(=O)n2CCNC(C)=O)c(OC)c1	0.5	-4	22	48	51*	0.5
COc1ccccc1-c1cc(C(=O)Nc2c(F)cc(F)cc2Br)no1	1.1	3	3	-3	-9	1
Cc1cc(NC(=O)CCC(=O)N(CC2CCCO2)C(C(=O)NC2CCCC2)c2cccnc2)no1 (centres undefined)	1	1	12	-5	0	1.1
CC(C)N(CCNC(=O)c1cn(C)c2ccc(S(=O)(=O)N(C)C)cc2c1=O)Cc1ccccc1	0.5	-4	8	11	51*	0.9
Cc1ccc(S(=O)(=O)N2CN(Cc3ccco3)c3nc4ccccc4nc32)cc1	0.1	-2	20	76*	90*	0.2
O=C(O)c1cc(NCc2ccc3c(c2)OCO3)ccc1N1CCOCC1	0.7	32*	-2	15	27	0.8
O=C(CSc1nc(-c2ccco2)cc(C(F)(F)F)n1)Nc1ccc(C(=O)N2CCCCC2)cc1	0.1	-5	0	55*	85*	0.4
SMILES	CYP2C9 act	PostGolgi yeast	PostGolgi ctrl	CYP2C19 inh	CYP2C9 inhib	CYP2C19 activ
CCC1(COC(NC(=O)c2cccnc2)(C(F)(F)F)C(F)(F)F)COC1	0.9	6	20	10	10	0.9
CCOC(=O)N1CCN(Cc2nc(N)nc(Nc3ccc(Oc4ccccc4)cc3)n2)CC1	0.2	11	-8	28	81*	0.7
CCN(CC(=O)Nc1cccc(OC)c1)C(=O)c1ccc(C)s1	0.3	9	-5	76*	72*	0.2
CCOC(=O)N1CCC(Nc2c(NCCCN(C)Cc3ccccc3)c(=O)c2=O)CC1	1	-2	11	-2	-2	1
COc1ccc(-c2noc(-c3ccc(Br)o3)n2)cc1OC	1.1	-4	2	4	-8	1
COC(=O)C1(C)NC(c2ccco2)C2C(=O)N(c3ccc(C)cc3)C(=O)C21 (centres undefined)	1	-2	5	1	2	1
CCOc1ccc2[nH]c(=O)c(CN(CCO)C(=O)c3ccc(Br)cc3)cc2c1	0.9	12	-13	-3	10	1
COc1ccccc1NC(=O)N1CCN(c2ccccc2F)CC1	2.4*	3	5	41	-135	0.6
CC(C)Sc1nc2c(c(=O)[nH]c(=O)n2C)n1CCc1ccccc1	0.9	-1	31*	14	8	0.9
N/C(=N\OS(=O)(=O)c1cc(Cl)ccc1Cl)c1ccncc1	0.5	-7	1	38	48	0.6
c1ccc(NCCCNc2ccccc2)cc1	0.1	-8	23	98*	86*	0
COCCn1nnnc1C(c1ccc(OC)cc1)N1CCC(C)CC1 (centres undefined)	1	-5	9	73*	3	0.3
O=C(Nc1ncccc1Cl)C(Sc1ccccc1)c1ccccc1 (centres undefined)	0.5	-25	22	58*	55*	0.4
O=C(CN1CCN(c2ccccn2)CC1)N1c2ccccc2Sc2ccc(C(F)(F)F)cc21	0.6	3	41*	73*	44	0.3
CC(=O)c1c(C)[nH]c(C(=O)CSc2nc3ccc(C)cc3[nH]2)c1C	0.1	8	35*	90*	94*	0.1
COC(=O)c1ccc(C)c(NS(=O)(=O)c2ccc(C)c([N+](=O)[O-])c2)c1	0.2	-8	12	90*	80*	0.1
Cn1ccnc1SC(=O)N1c2ccccc2Sc2ccccc21	0	-3	22	84*	97*	0.2
CCCCNS(=O)(=O)c1ccc2nc(SCC(=O)N3CC(C)OC(C)C3)[nH]c2c1 (centres undefined)	0.4	15	14	42	55*	0.6
CCOC(=O)N1CCN(CC(=O)Nc2ccc(C)c(Br)c2)CC1	0.7	0	-3	51*	28	0.5
O=C(NC(NC1CCS(=O)(=O)C1)C(Cl)(Cl)Cl)c1ccc(Br)cc1 (centres undefined)	0.8	-1	1	10	25	0.9
COc1ccc(S(=O)(=O)NCCSC(C)(C)C)c(Cl)c1Cl	3.2*	1	31*	94*	-218	0.1
Cc1sc2ncnc(N[C@@H](CCC(=O)O)C(=O)O)c2c1C	1	3	15	-8	4	1.1
COc1cccc(N2CCN(c3c4c(nc5ncnn35)CCC4)CC2)c1	0.9	4	0	25	12	0.7
O=C(NCc1ccco1)c1ccc(COCC(F)(F)C(F)F)cc1	0.9	3	8	-1	12	1
COC(=O)c1cc(NC(=O)c2ccccc2)c(=O)oc1C/C=N\OCc1ccc(Cl)cc1Cl	1	-4	10	7	-3	0.9
Cn1c(Cl)cnc1C1CC(=O)c2cc(Cl)ccc2O1 (centres undefined)	0.5	-2	38*	81*	46	0.2
